Hits are enriched below; roughly 7.9% of the tested compounds scored in any of these assays.
Lassa entry inh: qHTS for Inhibitors of binding or entry into cells for Lassa Virus. Lassa virus pseudotype entry inhibition, cell reporter. 1.2% of 300,000 active. AID 540256, 2011. Potency, µM (top dose mostly 37.9 µM), inactives show top-dose activity change, negative = inhibition, most hits filed as inhibitors; calls by dose curve; tested in HEK293 cells; also: potency is read from the fitted curve at half-maximal effect; nearly all actives have a fitted effect of over 50% in size
FMDV antiviral: High Throughput Screening for Foot and Mouth Disease Virus Antivirals. FMDV antiviral cell-based qHTS. Potency, µM (highest dose often 57.9 µM), for inactives: at the highest dose activity change, negative = inhibition, most hits filed as inhibitors. 1.2% of 410,000 active. AID 1159524, 2015; calls by dose curve; tested in HEK293T cells; also: read-out not given here; potency is read from the fitted curve at half-maximal effect; nearly all actives have a fitted effect of over 45% in size
Marburg entry inh: qHTS for inhibitors of binding or entry into cells for Marburg Virus; Marburg virus pseudotyped entry inhibition, cell reporter; 1.8% of 300,000 active; Potency, µM (top dose mostly 37.8 µM), for the others: top-dose activity change, negative = inhibition, actives largely listed as inhibitors; calls by dose curve; tested in HEK293 cells; also: potency is read from the fitted curve at half-maximal effect
HCMV antiviral: qHTS Assay for inhibitors of the human cytomegalovirus (HCMV); HFF cells, HCMV-luciferase reporter, 72 h; active compounds read low; activity change, negative = inhibition, % at 57.5 µM; 4.5% of 410,000 active; in the data active = activity change below about -60%; inconclusive = no clear call, values can overlap the other calls; inactive = above about -39%
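Screen run at 2 compound doses on HFFs infected with reporter HCMV, MOI 1 PFU/cell. Luciferase activity from cell lysates at 72 h post infection gave inhibition relative to buffer-only and Salinomycin wells.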
HCV inh: qHTS Assay for Inhibitors of Hepatitis C Virus (HCV); Potency, µM (doses to about 41.8 µM), without a hit: at the highest dose activity change, negative = inhibition, usual class: inhibitors; Huh7.5.1 HCVcc-Cre infection, luciferase reporter, 44 h; 3.4% of 340,000 active; AID 651820, 2012; active = well fitted inhibition curve with a large enough effect; inconclusive = small, poorly fitted or top-dose-only effect, or another doubt; inactive = no such curve, though single readings can be large or run the other way; also: potency is read from the fitted curve at half-maximal effect
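Luciferase read-out (15 sec integration) after a 15 min room-temperature substrate step quantifies HCVcc-Cre infection. Cells, 1,000 per well, had compound added 4 h post-plating, then virus at ~0.5 moi, and were cultured 44 h.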
* = called active by the depositor; ? = inconclusive; nt = no result shown; [ ] = dose if it differs, or a comment. % is scaled to controls: 0 for no effect and ±100 for the full control effect.

SMILES | Lassa entry inh | FMDV antiviral | Marburg entry inh | HCMV antiviral | HCV inh
NCC(O)COCCC12CC3CC(CC(C3)C1)C2 (stereo not drawn) | 9.7% | -11.4% | -24.4%[46.1 µM] | -11.4 | 10.5%
Cc1ccccc1-n1nnnc1SCc1csc(-c2ccccc2)n1 | 13µM* | -29.4% | ? | 53.8 | ?
COc1cc(CN(C)c2ncnc3sccc23)ccc1OC(F)F | -11.0% | ? | 2.82µM* | ? | ?
CCN1CCCC1CNC(=O)c1ccc(Sc2ccccc2Cl)c([N+](=O)[O-])c1 (stereo not drawn) | -21.4% | -20.8% | ? | ? | 5.62µM*
NC(=O)c1cc(-c2ccccc2)nc(N2CCCCCC2)n1 | -11.9% | -25.0% | -18.2% | -13.1 | 1.8%
CC(=O)c1cnc(N(C)C)s1 | -3.5% | -12.3% | -2.0%[46.1 µM] | -27.5 | 14.5%
COc1ccc(CN2C(=O)C(C)N(C(=O)c3c(F)cccc3F)c3ccccc32)cc1 (stereo not drawn) | nt | 35.5µM* | nt | ? | ?
Cc1cccc(-c2nc3c4ccccc4n(Cc4cccc(Cl)c4)c(=O)n3n2)c1 | 13.9%[46.1 µM] | 15.0% | nt | ? | nt
O=C(O)CCCCCN1C(=O)/C(=C\c2ccc(-c3ccc(Cl)cc3)o2)SC1=S | 18.9% | -26.5% | -6.3%[46.1 µM] | -35.7 | 8.5%
Cc1ccc(N(CC(=O)N2CCN(c3cc(C)ccc3C)CC2)S(=O)(=O)c2c(C)nn(C)c2C)cc1 | -26.3%[46.1 µM] | -29.1% | ? | -71.7* | nt
COC(=O)c1cccc(NC(=O)c2ccc(S(=O)(=O)N(C)c3ccccc3OC)cc2)c1 | nt | 35.5µM* | nt | 28.8 | nt
CC(=O)c1c(-c2ccccc2)c2cc(Cl)ccc2[nH]c1=O | -28.8% | 2.6% | -24.8%[14.2 µM] | -62.8* | 2.4%
Cc1cccc(NS(=O)(=O)c2cc(C(=O)OCC(=O)Nc3cc(C)on3)ccc2C)c1 | ? | 33.3% | ? | 69.3 | -7.9%
CCNC(=S)N/N=C/c1ccc(C#N)cc1 | ? | -10.4% | ? | -61.7* | ?
Cc1cc(Cl)ccc1NC(=O)CS(=O)(=O)c1cccc2nsnc12 | ? | -3.1% | nt | -18.5 | nt
O=C(CSc1nc2ccccc2s1)N1CCCCC1 | 20.1% | nt | 4.5% | 111.6 | -4.0%
COCCN1Cc2cccc(C(=O)Nc3ccc(-c4nc5ccccc5[nH]4)cc3)c2C1=O | 1.0% | 2.3% | ? | -18.6 | -1.0%
CC(C)c1ccccc1OCC(=O)Nc1ccc2[nH]ncc2c1 | ? | -4.6% | -5.9%[46.1 µM] | ? | 22.4µM*
O=[N+]([O-])c1ccc(Cl)c(C2Nc3cccc4cccc(c34)N2)c1 | 1.5% | -23.0% | -25.7% | -81.5* | -29.1%
COc1cc(/C=C/c2ccc3cccc(O)c3n2)cc(OC)c1OC | ? | 1.1% | ? | -94.4* | ?
O=C(C1CCCN(S(=O)(=O)c2cccc3nsnc23)C1)N1CCCCCC1 (stereo not drawn) | nt | -12.0% | nt | 5.4 | 1.4%
CN(C)CCNc1ccc2nnn3c4ccc(O)cc4c(=O)c1c23 | -11.9% | -12.0% | ? | -87.6* | 10µM*
C=C(COC)C1=CCC(C(=O)OC)(C(=O)OC)[C@@H](C[N+](=O)[O-])c2ccccc21 | nt | nt | 59.6%[14.2 µM] | nt | nt
C/C(=N\Nc1nc(N2CCCCC2)nc(N2CCOCC2)n1)c1ccccc1O | 7.08µM* | ? | 1.78µM* | ? | ?
Cc1ccc(S(=O)(=O)N(C)C)cc1NC(=S)NC(C)CCC(C)C (stereo not drawn) | ? | -0.7% | ? | 7.4 | ?
SMILES | Lassa entry inh | FMDV antiviral | Marburg entry inh | HCMV antiviral | HCV inh
CCOC(=O)c1cccn1C1C(=O)N(Cc2ccc(C(C)C)cc2)c2c(F)cccc21 (stereo not drawn) | nt | nt | nt | -34.7 | nt
Cc1cc(Cl)ccc1OC(C)C(=O)Nc1cccc(S(=O)(=O)N2CCOCC2)c1 (stereo not drawn) | nt | -0.9% | nt | -30.2 | nt
Cc1ccccc1N(C(=O)CCC(=O)Nc1ccccn1)C(C(=O)NC(C)C)c1ccc(O)cc1 (stereo not drawn) | -3.0% | 0.3% | 7.08µM* | 109.3 | 7.0%
OCC1(CCOc2ccccc2)CCN(Cc2ccccc2OC(F)F)CC1 | 6.9%[46.1 µM] | 5.5% | ? | -4.2 | 16.4%
Clc1ccc2c(N/N=C/c3ccc(Br)cc3)ccnc2c1 | ? | -33.1% | 3.26µM* | -73.1* | 11.2µM*
CCN1CCN(c2ncc3c(n2)CCN(Cc2ccccc2C)C3)CC1 | -15.4%[46.1 µM] | -18.9% | nt | -4.8 | nt
O=C1CN=C(c2ccccc2Cl)c2cc(Br)ccc2N1 | ? | -19.7% | ? | -23.9 | 5.6%
Cc1ccc(CNC(=O)NC2COc3ccccc3C2)cc1 (stereo not drawn) | -17.3%[46.1 µM] | -10.2% | nt | 18.5 | nt
Cc1ccc(OC(=O)CSc2nnc(CNC(=O)c3ccccc3)o2)cc1 | -0.4%[46.1 µM] | -12.2% | -3.4%[46.1 µM] | -7.8 | nt
Cc1c(C(=O)N2CCC(Cc3ccccc3)CC2)sc2ncnc(NCc3ccccn3)c12 | nt | -29.2% | nt | nt | nt
CCCc1cc2c(=O)c(-c3ccc4c(c3)OCCO4)coc2cc1OS(C)(=O)=O | ? | -5.0% | ? | -60.2* | 10µM*
CCCCn1c(=N)n(CC(=O)c2ccc([N+](=O)[O-])cc2)c2ccccc21 | nt | nt | nt | -103.7* | nt
O=C(C1CCN(S(=O)(=O)c2ccccc2)CC1)N1CCc2ccccc21 | 0.5% | -10.1% | -5.0% | 24.3 | -1.4%
CCOC(=O)c1c(C)oc2nc(C)nc(N3CCN(c4cc(Cl)ccc4C)CC3)c12 | -2.8%[46.1 µM] | ? | nt | -0.4 | nt
COc1ccc(-c2ccc(C(=O)N3CCc4c(cnc(C)c4CNS(=O)(=O)N(C)C)C3)o2)cc1 | nt | -0.4% | nt | nt | nt
O=C(c1cccc(F)c1)N1CCN(c2cc(N3CCCCC3)c(F)cc2[N+](=O)[O-])CC1 | -28.8% | 6.4% | ? | -74.3* | 3.2%
COc1cc(OC)c2nc(C)c3c(c2c1)N(c1ccc(O)cc1)CC3 | ? | ? | ? | -102.8* | ?
Cc1cccc(N2CCN(C(=O)CCNS(=O)(=O)c3ccc4c(c3)CCC(=O)N4)CC2)c1C | 6.51µM* | -7.5% | ? | ? | ?
CCC(C)C1NC(=O)C(NC(=O)C(CC(C)C)N(C)C(=O)C2CCCN2C(=O)C(C)O)C(C)OC(=O)C(Cc2ccc(OC)cc2)N(C)C(=O)C2CCCN2C(=O)C(CC(C)C)NC(=O)[C@H](C)C(=O)[C@H](C(C)C)OC(=O)CC1O (stereo partly drawn) | ? | ? | ? | -97.3* | ?
COc1nccc(-c2c(-c3ccc(F)cc3)ncn2C2CCC(O)CC2)n1 (stereo not drawn) | nt | -20.4% | nt | nt | nt
COc1ccc(CNC(=O)CN(Cc2ccc(Cl)cc2)S(=O)(=O)c2ccccc2)cc1 | ? | 28.2µM* | ? | -1.6 | -12.5%
O=C(NCc1ccccc1Cl)c1ccc(-n2cnc3cccnc32)cc1 | 6.7%[46.1 µM] | 3.6% | nt | -93.7* | nt
COc1cc(C(=O)NC(c2ccccc2Cl)c2cc(Cl)c3cccnc3c2O)cc(OC)c1OC (stereo not drawn) | ? | -11.2% | nt | -79.3* | nt
Cc1cc(N2CCN(C(=O)c3ccco3)CC2)n2nc(C)c(-c3ccc(Cl)cc3)c2n1 | nt | nt | 1.1% | nt | nt
COc1cn(CC(=O)Nc2ccccc2)c(CN2CCCCC2)cc1=O | -8.1%[46.1 µM] | -7.8% | nt | 15.7 | nt
CC1(C)CC2CC(C)(CN2C(=S)Nc2ccccc2F)C1 (stereo not drawn) | 1.4%[46.1 µM] | 29.6% | -15.7%[46.1 µM] | 2.8 | 16.6%
O=C(NC1CCN(Cc2ccccc2)CC1)c1ccc(S(=O)(=O)NCc2ccco2)cc1 | -24.1%[46.1 µM] | -29.0% | 3.55µM* | -29.8 | 3.98µM*
